This is an account of results in PubChem BioAssay AID1240 (Sanford-Burnham Center for Chemical Genomics, 2008).

Among all 50,000 compounds or so, about 800 (1.6%) showed an effect of 50% or more. Only a selection was taken, and strong results are over-represented in it overall.

The target of this test is Bcl-2-like protein 10 (Homo sapiens) (UniProt Q9HD36). Kind of test: TR3 peptide-Bcl-B binding displacers, biochemical primary FP assay, phenotype converters (AID 1240).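 Note: 0% = Bcl-B with tracer peptide and DMSO and 100% = tracer peptide lacking Bcl-B.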 The settings on record: GST-Bcl-B / FITC-TR3 peptide fluorescence polarization; stronger effect = higher value; compound at 3.75 mg/L. In general terms: In fluorescence polarisation assays a small probe gives low polarisation when free and higher when bound to something large.
Sequence of Bcl-2-like protein 10 (Homo sapiens) (Q9HD36 whole entry, looked up): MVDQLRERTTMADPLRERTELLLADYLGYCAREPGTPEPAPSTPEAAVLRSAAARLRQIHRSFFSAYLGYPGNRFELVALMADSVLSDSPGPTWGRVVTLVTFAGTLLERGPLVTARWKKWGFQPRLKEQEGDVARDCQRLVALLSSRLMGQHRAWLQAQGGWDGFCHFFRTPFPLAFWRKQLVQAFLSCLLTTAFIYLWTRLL
In the case of `O=C1NC(=S)N/C1=C/c1ccc(N2CCOCC2)cc1`, the displacement was 94.5%.

For the molecule `COc1ccc(OC)c(/C=C2\NC(=S)N(c3ccccc3)C2=O)c1`, the displacement came out at 62.3%.

For `CC(=O)N=c1cccc(NC(C)=O)n1O`, the displacement stood at 5.8%.

For `O=C1NC(=S)S/C1=C/c1cn(CCOc2ccc(Br)cc2)c2ccccc12`, the displacement was 68.9%.

As to `CC1(C)CC(=O)C2=C(C1)Nc1ccccc1NC2c1ccc(-c2ccccc2[N+](=O)[O-])o1` (centres undefined), the displacement stood at -15.9%.

In the case of `CCSC1C(C)=C(C)C(=O)N1C(C)(C)c1cc(Cl)cc(Cl)c1` (centres undefined), the displacement was found to be 21.2%.

Regarding `O=C(c1ccccc1)N1CCN(c2nc(-c3ccccc3)c3cc(Cl)ccc3n2)CC1`, the displacement turned out to be 10.6%.

Take `Cc1nc(-c2ccccc2)sc1C(=O)Nc1cccc2ccccc12`: the displacement was determined as 13.1%.

As for `O=C(COc1ccccc1Cl)Nc1ccc2nn(-c3ccccc3)nc2c1`, the displacement turned out to be 78.4%.

Take `COc1ccc(/C=N/NC(=O)c2ccoc2C)c(OC)c1OC`: the displacement amounted to -4.5%.

On to `C=CCSc1nc2ccccc2n1C(=O)C1C(C=C(Cl)Cl)C1(C)C` (centres undefined), for which the displacement stood at 7.1%.

For the molecule `O=C1OC(c2ccc(F)cc2)=N/C1=C\c1ccc(Cl)cc1`, the displacement is 4.3%.

As to `CC1=C(C(=O)OCCc2ccccc2)C(c2ccccc2Cl)CC(=O)N1` (centres undefined), the displacement is -7.2%.

As to `O=S(=O)(Nc1ccc(O)cc1)c1cc(Cl)ccc1Cl`, the displacement turned out to be -0.2%.

As for `O=C(Oc1ccc2ccccc2c1)c1cc([N+](=O)[O-])ccc1Cl`, the displacement came out at -0.9%.

With `Cc1ccc(C(=O)/C=C2\C(=O)Nc3ccccc32)cc1`, the displacement is 6.7%.

For `CCOP(=O)(OCC)/C(=C(\NC(=O)c1ccccc1)C(=O)Nc1ccccc1C(F)(F)F)c1ccccc1`, the displacement was 12.2%.

Take `CN1C(=O)/C(=C/c2ccc(O)c(O)c2)SC1=S`: the displacement was 14%.

In the case of `Cc1cc(/C=C2\C(=O)NC(=O)N(c3ccc4c(c3)OCO4)C2=O)c(C)n1-c1ccccc1`, the displacement was 16.1%.

For the molecule `O=C1c2ccccc2-c2c(NC3CCCCC3)c(=O)[nH]c3cccc1c23`, the displacement was 150%.

Turning to `CC(=O)n1cc(/C=C2\N=C(c3ccc(C(C)(C)C)cc3)OC2=O)c2ccccc21`, the displacement came out at 72.1%.

For `O=S(=O)(c1ccc2ccccc2c1)N(CC(O)CN1CCOCC1)c1ccccc1` (centres undefined), the displacement was -0.7%.

`O=C(Nc1ccc(Cl)c(C(F)(F)F)c1)c1cccs1`: the displacement was determined as -5.7%.

As for `C=CCN1C(=O)/C(=C\c2ccc3c(c2)OCO3)C(=O)NC1=S`, the displacement is 4.4%.

Consider `O=C(N=Nc1c(O)[nH]c2ccc([N+](=O)[O-])cc12)c1cccc(Br)c1`, for which the displacement was 3.3%.

On to `CCOC(=O)COc1ccc(/C=c2/sc3nc4cc(C)c(C)cc4n3c2=O)cc1OC`, for which the displacement was determined as -4.4%.

For the molecule `O=C1ON=C(c2ccccc2)/C1=C/c1ccc(Br)s1`, the displacement was 70.8%.

Regarding `CCc1ccc(-c2nc3cc(NC(=O)c4ccccc4OC)ccc3o2)cc1`, the displacement worked out at 8.5%.

Turning to `COc1ccc2nc(Nc3nc(C)cc(-c4ccccc4)n3)nc(C)c2c1`, the displacement was -14.2%.

For `COc1ccc(C(=O)Nc2cc3nn(-c4ccc(OC)cc4)nc3cc2C)cc1`, the displacement worked out at 2.2%.

As to `CCNC(=O)C(=O)Nc1ccc(OCC)cc1`, the displacement is 7.5%.

Take `COC(=O)C(Cc1ccccc1)NC(=O)CCN1C(=O)c2cccc3cccc(c23)C1=O` (centres undefined): the displacement was determined as 15%.

On to `COc1ccc(Cl)cc1/C=C1/C(=O)NN(c2cccc(Br)c2)C1=O`, for which the displacement came to -1.3%.

Take `CCC1=NN2C(=N)/C(=C/c3ccc(-c4ccc(F)cc4)o3)C(=O)N=C2S1`: the displacement is 69.2%.

For the molecule `C=CCN1C(=O)/C(=C\c2ccc(OCc3cccc4ccccc34)cc2)SC1=S`, the displacement came out at 87.1%.

With `O=C(CCCN1C(=O)/C(=C\c2cccs2)SC1=S)Nc1ccccn1`, the displacement was 13.2%.

In the case of `CC(=O)NC1=NC(=O)/C(=C\c2ccccc2Cl)S1`, the displacement stood at 14%.

Regarding `COc1cc(/C=C2\SC(NC(C)=O)=NC2=O)cc(Br)c1OC`, the displacement was found to be 11.8%.

With `CCCC1=C(C(=O)OCC)C(c2ccc(CC)cc2)NC(=O)N1` (centres undefined), the displacement amounted to -8.5%.

Consider `COc1ccc2c(c1)C1C=CCC1C(C(=O)O)N2` (centres undefined), for which the displacement was found to be 150%.

Regarding `Cc1cc(/C=C2/NC(=O)NC2=O)c(C)n1-c1cccc(Cl)c1`, the displacement amounted to 10%.

In the case of `CC(C)CNC(=O)c1cccc(NC(=O)CN2C(=O)c3ccccc3C2=O)c1`, the displacement stood at 13.8%.

Turning to `CNCCOc1nc(-c2ccccc2)cc(-c2ccccc2)n1`, the displacement is -7.8%.

Regarding `CCOC(=O)C1=C(C)N=c2s/c(=C\c3ccc(C(=O)O)cc3)c(=O)n2C1c1ccc(OC)c(OC)c1` (centres undefined), the displacement came out at -22.8%.

As for `CCCOc1cccc(NC(=O)c2c(-c3ccccc3)noc2C)c1`, the displacement was found to be -5.5%.

For `O=C(Nc1cccc(NC(=O)c2ccc(Cl)cc2Cl)c1)c1ccc(-c2ccc([N+](=O)[O-])cc2)o1`, the displacement worked out at 106%.

In the case of `CN(C1CCS(=O)(=O)C1)S(=O)C12CC3CC(CC(C3)C1)C2` (centres undefined), the displacement was found to be -4.8%.

Take `COC(=O)c1ccc(/C=N/NC(=O)CCc2c(C)n[nH]c2C)cc1`: the displacement is 4.2%.

Take `CC(=NCc1ccccc1)c1c(C)[nH]n(-c2nc3ccccc3s2)c1=O`: the displacement stood at 12.2%.

Regarding `COc1ccc(/C=C2\C(=O)NC(=O)N(c3cccc(Br)c3)C2=O)c(C)c1`, the displacement is -5.7%.

`CCCCCCOc1ccc(N2C(=O)CC(NCc3ccc(OC)cc3)C2=O)cc1` (centres undefined): the displacement was 4.5%.

On to `COc1ccc(N2C(=O)NC(=O)/C(=C/c3ccc(-c4ccc([N+](=O)[O-])cc4)o3)C2=O)cc1`, for which the displacement is 46.2%.

As to `CCN(CC)CCSc1nc(O)c(C2CCCCC2)c(=O)[nH]1`, the displacement came out at -6.4%.

For the molecule `O=C(Nc1cccnc1)c1cccc(C(=O)Nc2cccnc2)n1`, the displacement was determined as -7.2%.
